This is a sample that favours compounds with a hit; in the whole collection about 4.7% have one here.
TGFb inhibitor – TGF-b pathway inhibition. AID 588855. HepG2 CAGA-GFP TGF-b/SMAD3 reporter, GFP fluorescence, 18 h; TGF-beta stimulated, 500 pg/mL final. Potency, µM (series often up to 46.1 µM), for inactives: top-dose activity, negative = inhibition, actives largely listed as inhibitors. 410,000 compounds, 1.2% hits; also: potency is read from the fitted curve at half-maximal effect; % is scaled to controls: 0 for no effect and ±100 for the full control effect; nearly all actives have a fitted effect of over 65% in size
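HEPG2 CAGA-GFP reporter cells (1000/well, DMEM with 1% FBS) received compounds, then recombinant TGF-beta at 500 pg/mL final for 18 hours at 37 degrees C. Per-cell GFP summed per well was normalised to unstimulated and stimulated DMSO controls before curve fitting.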
D3 antag – D3 dopamine receptor (human) antagonism | P35462 | D3R cells, DiscoveRx beta-arrestin luminescence, antagonist mode; active compounds read low | max response, negative = inhibition, % | 360,000 compounds, 2.5% hits; in the data active = max response below about -50%; inconclusive = no clear call, values can overlap the other calls; also: % is scaled to controls: 0 for no effect and ±100 for the full control effect
Target sequence (P35462 whole entry, looked up): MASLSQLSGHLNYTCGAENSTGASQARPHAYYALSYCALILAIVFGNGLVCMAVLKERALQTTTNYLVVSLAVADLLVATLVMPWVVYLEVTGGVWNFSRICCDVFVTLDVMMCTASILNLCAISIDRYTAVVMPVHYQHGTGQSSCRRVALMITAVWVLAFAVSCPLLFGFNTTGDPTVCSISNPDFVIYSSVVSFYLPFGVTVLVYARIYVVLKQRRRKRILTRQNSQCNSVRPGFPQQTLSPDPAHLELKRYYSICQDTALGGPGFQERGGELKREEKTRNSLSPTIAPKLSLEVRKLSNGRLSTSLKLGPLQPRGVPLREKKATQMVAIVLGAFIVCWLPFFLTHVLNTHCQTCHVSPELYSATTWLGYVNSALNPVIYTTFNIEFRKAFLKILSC
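Cells plated overnight at 1500 cells/well, then exposed to library compounds with dopamine controls for 90 minutes at 37 degrees C. DiscoveRx reagent added for 30–60 minutes at room temperature; luminescence read, quantitative HTS format.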
ATXN2 expr inh – inhibitors of ATXN2 expression | HEK-293 ATXN2-luciferase reporter, luminescence, 24 h | Potency, µM (titrated, usually from 57 µM), for the others: at the highest dose activity change, negative = inhibition, usual class: inhibitors | 360,000 compounds, 0.72% hits; also: potency is read from the fitted curve at half-maximal effect; % is scaled to controls: 0 for no effect and ±100 for the full control effect; nearly all actives have a fitted effect of over 55% in size
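ATXN2-luciferase reporter cells (luciferase flanked by upstream and downstream ATXN2 gene portions) were treated 24 h at 37 °C with compounds at up to 57 uM. SteadyGlo luminescence gave expression; GF-AFC fluorescence gave viability.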
DRD3 agonist – agonists of human D3 dopamine receptor | max activation, % | 410,000 compounds, 0.58% hits | D3R DiscoveRx beta-arrestin cells, luminescence, 90 min; in the data active = max activation above about 30%; also: 0% is about no effect
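Agonist mode: compounds and dopamine controls were applied to plated cells for 90 min at 37 degrees C after an overnight attachment at 1500 cells/well. Luminescent read-out followed 30 - 60 minutes at room temperature with DiscoveRx detection reagent.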
HepG2 tox – counter-screen for TGF-b inhibitors: cytotoxicity in HepG2 cells. HepG2 CAGA-GFP viability, ATP luminescence, 18 h. Potency, µM (series often up to 46.1 µM), for the others: top-dose activity change, negative = cytotoxicity, usual class: cytotoxic. 410,000 compounds, 0.76% hits; also: potency is read from the fitted curve at half-maximal effect
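CellTiter-Glo luminescence gave cytotoxicity after 18 hours at 37 degrees C. The cells were HepG2 CAGA-GFP in 1% FBS DMEM, stimulated with 500 pg/mL TGF-beta after compound addition. %Activity was normalised to no-cell wells (complete cell-killing) and DMSO (no toxicity), and curves were fitted and classified.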
ATXN viability – reduces viability in counter-screen for ATXN expression inhibitors; S2 cells (HEK-293 line with an ATXN2-luciferase reporter) viability, CellTiter-Fluor protease fluorescence, 24 h; Potency, µM (highest dose often 56.7 µM), usual class: cytotoxic; 400,000 compounds, 0.49% hits; also: potency is read from the fitted curve at half-maximal effect; nearly all actives have a fitted effect of over 40% in size
Active calls of the source: *; i = inactive; ? = inconclusive; · = no result shown; ! = a repeat was not active; [ ] = another dose, or the depositor's remark. Unless noted, calls follow the shape of the dose curve; as a rule, active = well fitted curve in the direction sought with a large enough effect; inconclusive = small, poorly fitted or top-dose-only effect, or another doubt; inactive = no such curve, though single readings can be large; an effect the other way counts as inactive or inconclusive.

SMILES	TGFb inhibitor	D3 antag	ATXN2 expr inh	DRD3 agonist	HepG2 tox	ATXN viability
CCn1c(=O)c2c(nc(C=Cc3ccc(OC)c(OC)c3)n2C)n(CC)c1=O	·	·	?	·	·	i
COCc1[nH]nc2c1C(c1ccc(OC)c(OC)c1)C(C#N)=C(N)O2 (stereo unspecified)	11%	10	-3%	1	1%	i
CC(=O)NC(c1cc(Cl)c2cccnc2c1O)C(C)C (stereo unspecified)	6.3µM*	·	5.6µM*	·	-27%	5µM*
CCc1ccc2nc(N3CCN(C)CC3)c(C#N)cc2c1	2%	-68*	21%	1	-29%	i
CN(C(=O)c1ccc(OC2CCN(CCc3ccccc3)CC2)cc1)C1CCOC1 (stereo unspecified)	-3%	-5	-7%	-10	-9%	?
CC1CCN(S(=O)(=O)c2ccc(S(=O)(=O)N3CCCC3)cc2)CC1	-3%	6	-1%	34*	-2%	?
CCOC(=O)C1CCN(Cc2cccc(Oc3ccc(Cl)cc3)c2)CC1	19%	?	-13%	6	2%	i
CC(C)(C)n1ncc2c(=O)n(Cc3ccc(F)cc3F)cnc21	5%	·	·	·	-24%	·
C1=CCC(CN2CCN(C3CCCCCC3)CC2)CC1 (stereo unspecified)	?	?	-4%	-17	10%	i
Cc1cc(C(=O)N/N=C/c2ccc(-c3cccc(Cl)c3)o2)n[nH]1	7%	-61*	-25%	-1	-34%	i
CCCCCCNS(=O)(=O)c1ccc(OC)c(OC)c1	-16%	17	-17%	32*	-10%	i
CCOC(=O)c1c(-c2ccccc2)oc2ccc(OCc3ccccc3Br)cc12	-17%	·	-3%	-3	-29%	i
Cc1ccc(CN2CCN(c3cccc4[nH]ccc34)CC2)cc1	-22%	-82*	3%	30	-29%	i
FC(F)(F)c1ccccc1/C=N/N1CCN(Cc2ccccc2)CC1	?	-66*	19%	-22	-41%	?
O=S(=O)(NCCCN1CCN(c2ccccc2F)CC1)c1cccc2cccnc12	-7%	-96*	-20%	5	-15%	i
CCCCN(CC)S(=O)(=O)c1ccc(C(=O)Nc2nnc(COC)o2)cc1	-7%	-65*	-23%	6	-3%	i
CCOC(=O)c1c(NC(=O)CC)sc2c1CCN(Cc1ccccc1)C2	-8%	-5	-2%	0	-17%	i
O=C(Cc1cccs1)Nc1cccc(-c2nc3cc4ccccc4cc3[nH]2)c1	11µM*	11	-36%	14	-74%	?
CCN(CC)CCCNC(=O)C1c2ccccc2C(=O)N(C)C1c1ccc(OC)cc1 (stereo unspecified)	-2%	-52*	-4%	-4	3%	i
c1ccc2c(C(c3c[nH]c4ccccc34)c3c[nH]c4ccccc34)c[nH]c2c1	?	·	·	·	-110%	·
O=[N+]([O-])c1ccc(COc2cccc(CN3CCOCC3)c2)cc1	1%	-4	1%	-13	-25%	?
CCCCC[C@H](O)/C=C/[C@@H]1[C@@H](C/C=C\CCCC(=O)OC)[C@@H](O)C[C@H]1O	-2%	44	-2%	15	-9%	i
COc1ccccc1CNS(=O)(=O)CCNCCc1ccccc1	-11%	-74*	-7%	-34	-14%	i
CCOC(=O)c1cc(C#N)c(N2CCN(C)CC2)nc1-c1ccccc1	20%	-69*	-18%	-23	-8%	i
Cn1c(=O)c(C(=O)NNC(=O)c2ccccc2F)c(O)c2ccccc21	?	7	-18%	3	-6%	i
SMILES	TGFb inhibitor	D3 antag	ATXN2 expr inh	DRD3 agonist	HepG2 tox	ATXN viability
CCc1ccc2oc(-c3cc(NC(=O)COc4ccc(C)cc4)ccc3O)nc2c1	24%	·	·	·	21%	·
CCCCOc1ccc(CNC(=O)c2ccc(NC(=O)N3CCSc4ncccc43)cc2)cc1	-17%	·	·	6	-31%	·
CN(CCCNC(=O)c1cc2c(Cl)nc3ccccc3c2s1)Cc1ccccc1	?	?	?	-12	16µM*!	?
O=C(NC(c1ccc(F)cc1)c1ccc2ccccc2n1)C1CCN(CCOc2ccc(Cl)cc2)CC1 (stereo unspecified)	16µM*	-118*	?	-24	-94%	14µM*
O=C(CSc1nnnn1C1CC1)N1CCN(c2cccc(Cl)c2)CC1	-22%	?	-31%	-14	-20%	i
CCCC[C@@H]1CNCCN1CCc1cccc2ccccc12	?	-53*	?	-30	-57%	i
Cc1cc(C)c2c(=O)n(CC(=O)NCCCN3CCN(c4ccccc4F)CC3)sc2n1	?	-70*	?	8	-37%	19µM*
Cc1ccc(Cn2ccc(NC(=O)c3noc4c3CCc3ccccc3-4)n2)cc1	0%	11	-3%	0	4%	i
CCOC(=O)c1nnn(-c2nonc2N)c1COc1ccccc1	?	-58*	-1%	-1	-35%	i
Cc1nc2ccccc2n1CCc1nc2c3ccccc3nc(SCc3cccc(F)c3)n2n1	0%	·	-6%	5	3%	i
CC1CCc2c(cc(-c3ccccc3)n2-c2ccc(C(=O)NC(C)C)cc2)C1 (stereo unspecified)	7.9µM*	·	·	-14	-1%	·
O=C(NCCN1CCN(c2cccc(Cl)c2)CC1)c1ccc(CSc2nc3ccncc3[nH]2)cc1	?	-21	?	49*	-15%	i
Cc1cccc(NS(=O)(=O)c2ccc3oc(=O)c4ncn(C)c4c3c2)c1C	-8%	·	·	42*	-30%	·
C=CCC[C@@H](Cc1ccc(F)cc1)C(=O)OC[C@@H](Cc1c[nH]c2ccccc12)NC(=O)[C@H](CC=C)CC(=O)N[C@H](CO)Cc1ccccc1	?	40	?	13	-80%	25µM*
C[N+]1=C(/C=C/Nc2ccccc2Cl)C(C)(C)c2ccccc21	?	10	-26%	5	-28%	i
Cc1ccccc1NC(=S)NNc1ncc(C(F)(F)F)cc1Cl	-9%	-93*	-2%	-16	-23%	i
COc1c(C)cccc1C(=O)Nc1ccc(N2CCN(C(=O)c3ccccc3C)CC2)cc1	?	22	20µM*	28	-10%	?
CCN(CC)CCNC(=O)c1ccc(NC(=O)c2cccc(S(=O)(=O)N3CCc4ccccc43)c2)cc1	?	-23	-16%	-22	-48%	i
COC(=O)c1c(-c2cccs2)csc1NC(=O)COc1ccccc1	·	·	·	-9	0%	·
O=C(/C=C/c1ccc(O)c([N+](=O)[O-])c1)c1ccc2ccccc2c1	?	-29	-19%	7	-19%	i
COc1ccccc1Cn1cc(C(=O)c2ccc(C)cc2)c(=O)c2cc(F)cc(F)c21	19%	·	3%	11	8%	i
CCOc1ccc(CCN2C(=S)N([C@@H](Cc3ccc(O)cc3)CN3CCC[C@@H]3CN3C(=S)NC[C@@H]3Cc3ccccc3)C[C@@H]2CC(C)C)cc1	-9%	0	-3%	-13	-22%	?
